Measured values as given in the supplement of paper PMC7156485.
Values without a mark were called inactive.

Test system: HCC1569
Test: H1.0 immunofluorescence intensity relative to DMSO (% of DMSO); higher = stronger H1.0 induction, active = 140 or more
Conditions: concentration: 10 µM; 24 h
In short: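 Cells were seeded at 800 per well in 384-well plates with RPMI containing 10% FBS; both HCC1569 and TDF lines were used. Compounds were added at 10 µM for 24 h at 37 °C, in triplicate, before fixation in 3.7% formaldehyde and staining with a rabbit anti-H1.0 antibody, an AlexaFluor 647 secondary and DAPI. H1.0 nuclear intensity or cell number is reported as percent of the plate control using the median of replicates, and HCC1569 values were smoothed for positional effects.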
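Note: TDF is a line of transformed human dermal fibroblasts of mesenchymal origin.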

How did the H1.0 immunofluorescence intensity turn out when `C[N+]1([O-])C2CC(OC(=O)C(CO)c3ccccc3)CC1C1OC12` (single isomer, unassigned; (-)) [(-)-Scopolamine N-oxide] was run?
The H1.0 immunofluorescence intensity was 102.

For `CC(C)C1C(=O)OC2CCN3CC=C(COC(=O)C(C)(O)C1(C)O)C23` (stereo not given) [Trichodesmine], which H1.0 immunofluorescence intensity is on record?
The H1.0 immunofluorescence intensity was 89.8.

`C/C(Nc1ccccc1)=C1\C(=O)NC(Cc2ccccc2)C1=O` (stereo not given) [(3E)-3-(1-anilinoethylidene)-5-benzyl-2,4-pyrrolidinedione] was tested. Which H1.0 immunofluorescence intensity did it give?
Its H1.0 immunofluorescence intensity is 148 (active).

`NC(=NN=Cc1ccc(-c2cccc([N+](=O)[O-])c2)o1)N[N+](=O)[O-]` [ERK Inhibitor III] was tested. Which H1.0 immunofluorescence intensity did it give?
Its H1.0 immunofluorescence intensity is 102.

For `CC(=O)C1=C(O)C2C3c4c[nH]c5cccc(c45)CC3C(C)(C)N2C1=O` (stereo not given) [Cyclopiazonic acid], which H1.0 immunofluorescence intensity is on record?
The H1.0 immunofluorescence intensity was 101.

`CCCN1CCc2cccc3c2C1Cc1ccc(O)c(O)c1-3.Cl` (stereo not drawn) [R(-)-Propylnorapomorphine hydrochloride] was tested. Which H1.0 immunofluorescence intensity did it give?
The H1.0 immunofluorescence intensity was 105.

How did the H1.0 immunofluorescence intensity turn out when `O=C(Oc1ccc([N+](=O)[O-])cc1)N1CCN(Cc2cccc(Oc3ccccc3)c2)CC1` [4-nitrophenyl 4-(3-phenoxybenzyl)-1-piperazinecarboxylate] was run?
The H1.0 immunofluorescence intensity was 105.

How did the H1.0 immunofluorescence intensity turn out when `CC(C)C1(NC(=O)C2C=C3c4cccc5[nH]cc(c45)CC3N(C)C2)OC2(O)C3CCCN3C(=O)C(Cc3ccccc3)N2C1=O` (stereo not given) [Ergocristine] was run?
Its H1.0 immunofluorescence intensity is 90.3.

`Cl.NC(=O)c1ccc(OCC(O)CN2CC=C(c3ccc(F)cc3)CC2)cc1` (stereo not given) was tested. Which H1.0 immunofluorescence intensity did it give?
Its H1.0 immunofluorescence intensity is 106.

How did the H1.0 immunofluorescence intensity turn out when `CCCCC(C)C(OC(=O)CC(CC(=O)O)C(=O)O)C(CC(C)CCCCCCC(O)CC(O)C(C)N)OC(=O)CC(CC(=O)O)C(=O)O` (stereo not given) [Fumonisin B2] was run?
Its H1.0 immunofluorescence intensity is 89.7.
